Laboratory results from PubChem BioAssay (NCATS).
“And” between values parts separate entries of the source, which are not always exact repeats. Equal values may be shown once. Records with an inconclusive call do not appear. The source made the active and inactive calls. Unless noted, calls come from the whole dose curve; as a rule, active = well fitted curve in the direction sought with a large enough effect; inconclusive = small, poorly fitted or top-dose-only effect, or another doubt; inactive = no such curve, though single readings can be large; an effect the other way counts as inactive or inconclusive.

What was measured:
[1] = molecular target: Glucocorticoid receptor (Homo sapiens) (UniProt P04150); assay: qHTS assay for small molecule agonists of glucocorticoid receptor signaling (AID 588532; active = well fitted curve in the direction sought with a large enough effect in the signal ratio, with a control signal flat; the % refers to the signal ratio;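 note: 100% = dexamethasone at 0.1 µM and 0% = DMSO only wells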); settings: HeLa MMTV-bla, beta-lactamase ratio, agonist, 18 h; stronger effect = higher value; percent of dexamethasone control, DMSO zero
Sequence of Glucocorticoid receptor (Homo sapiens) (P04150 whole entry, looked up): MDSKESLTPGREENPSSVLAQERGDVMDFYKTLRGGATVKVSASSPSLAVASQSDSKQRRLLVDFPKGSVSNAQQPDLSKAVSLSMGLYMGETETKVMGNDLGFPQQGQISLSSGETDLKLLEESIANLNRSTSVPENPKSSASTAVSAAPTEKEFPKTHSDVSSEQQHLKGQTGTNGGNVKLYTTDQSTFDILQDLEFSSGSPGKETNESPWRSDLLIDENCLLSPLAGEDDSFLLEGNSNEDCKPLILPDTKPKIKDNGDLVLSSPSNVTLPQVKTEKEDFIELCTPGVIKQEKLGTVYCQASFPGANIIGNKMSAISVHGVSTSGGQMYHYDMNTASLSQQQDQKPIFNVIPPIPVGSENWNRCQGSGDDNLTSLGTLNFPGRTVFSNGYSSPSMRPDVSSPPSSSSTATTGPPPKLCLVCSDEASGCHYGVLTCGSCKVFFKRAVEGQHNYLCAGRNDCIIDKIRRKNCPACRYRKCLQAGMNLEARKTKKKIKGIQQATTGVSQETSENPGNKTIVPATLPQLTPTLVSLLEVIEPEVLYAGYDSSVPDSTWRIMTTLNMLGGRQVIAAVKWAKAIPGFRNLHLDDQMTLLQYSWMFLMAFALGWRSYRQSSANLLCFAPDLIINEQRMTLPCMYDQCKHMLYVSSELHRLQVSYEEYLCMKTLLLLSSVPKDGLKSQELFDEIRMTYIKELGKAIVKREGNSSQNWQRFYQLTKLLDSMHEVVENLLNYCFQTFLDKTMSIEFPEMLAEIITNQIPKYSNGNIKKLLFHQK
Summary of the method: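 Quantitative HTS using CellSensor MMTV-bla HeLa cells in charcoal/dextran-treated serum; compounds tested up to 92 uM. After 18 h at 37 C, CCF4 dye reported reporter induction.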

[2] = molecular target: Vitamin D3 receptor (Homo sapiens) (UniProt P11473); assay: qHTS assay for small molecule agonists of vitamin D receptor signaling (AID 588543; calls by dose curve;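 note: 0% = DMSO basal and 100% = reference agonist control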)
Sequence of Vitamin D3 receptor (Homo sapiens) (P11473 whole entry, looked up): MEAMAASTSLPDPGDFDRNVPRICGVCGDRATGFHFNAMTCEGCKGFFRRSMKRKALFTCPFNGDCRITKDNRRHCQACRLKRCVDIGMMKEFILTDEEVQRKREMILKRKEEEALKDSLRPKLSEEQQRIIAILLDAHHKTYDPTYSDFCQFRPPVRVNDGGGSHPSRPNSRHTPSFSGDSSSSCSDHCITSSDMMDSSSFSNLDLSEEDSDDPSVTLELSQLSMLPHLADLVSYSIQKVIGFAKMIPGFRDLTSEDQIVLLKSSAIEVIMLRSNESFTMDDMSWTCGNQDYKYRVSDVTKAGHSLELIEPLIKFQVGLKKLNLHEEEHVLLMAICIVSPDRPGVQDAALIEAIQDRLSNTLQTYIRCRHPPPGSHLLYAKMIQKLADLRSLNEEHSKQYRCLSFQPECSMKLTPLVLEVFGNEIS
Summary of the method: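 β-lactamase reporter, VDR-UAS-bla HEK293T, agonist mode. Cells plated 5 h at 37 °C, compound titration 16 h at 37 °C, CCF4 dye 2 h RT, ratio 460/530 nm. Hill fit → EC50, efficacy vs 50 nM 1α,25-(OH)2D3.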

[3] = qHTS assay for small molecule activators of the p53 signaling pathway (AID 651743; active = well fitted activation curve with a large enough effect in the signal ratio, not every such curve was filed as active; the % refers to the signal ratio; note: series mostly up to about 92 µM; % of control where 0% means no effect); settings: HCT-116 p53RE-bla, beta-lactamase FRET ratio, 16 h; activation: stronger effect = higher value
Summary of the method: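 Screen for p53 pathway agonists uses stably transfected p53RE-bla HCT-116 cells, 4,000 per well, treated 16 h at 37 C with compounds in DMSO.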

[4] = qHTS assay for environmental chemicals that activate the Aryl hydrocarbon Receptor (AhR) signaling pathway (AID 651777); settings: 1A2-DRE human hepatoma cells, luciferase, 24 h; activation: stronger effect = higher value; note: % of control where 0% means no effect; nearly all actives have a fitted effect of over 15% in size
Summary of the method: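 Luminescence read-out: One-Glo added for 30 min at RT after 24 hr compound treatment (37 C, 5% CO2) of human hepatoma cells expressing a DRE/CYP1A2 promoter–luciferase reporter; increased signal indicates AhR activation.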

[5] = molecular target: Peroxisome proliferator-activated receptor alpha (Homo sapiens) (UniProt Q07869); assay: qHTS assay for small molecule agonists of the peroxisome proliferator-activated receptor alpha (PPARalpha) signaling pathway (AID 651778); settings: PathHunter PPARalpha complementation, chemiluminescence, 6 h; max response: stronger effect = higher value; note: % of control where 0% means no effect
Sequence of Peroxisome proliferator-activated receptor alpha (Homo sapiens) (Q07869 whole entry, looked up): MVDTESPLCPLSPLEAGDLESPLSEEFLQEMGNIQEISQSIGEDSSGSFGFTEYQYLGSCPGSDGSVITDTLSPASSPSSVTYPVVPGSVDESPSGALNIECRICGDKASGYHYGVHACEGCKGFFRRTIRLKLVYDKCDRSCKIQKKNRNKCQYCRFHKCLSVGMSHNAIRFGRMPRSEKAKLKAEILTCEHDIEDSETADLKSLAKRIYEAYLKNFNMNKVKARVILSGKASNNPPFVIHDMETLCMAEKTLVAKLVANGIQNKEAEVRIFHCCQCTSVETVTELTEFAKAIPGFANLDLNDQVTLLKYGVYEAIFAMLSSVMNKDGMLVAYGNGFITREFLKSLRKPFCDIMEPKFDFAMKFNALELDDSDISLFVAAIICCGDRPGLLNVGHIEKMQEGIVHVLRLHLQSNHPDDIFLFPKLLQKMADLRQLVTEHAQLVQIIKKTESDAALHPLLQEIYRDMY
Summary of the method: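 Chemiluminescence from complemented enzyme reported PPARalpha activation in cells after 6 hr of compound treatment at 37 C. The detection reagent was incubated for 60 min at room temperature, and compounds were scored as agonists.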

[6] = qHTS assay for small molecule agonists of the antioxidant response element (ARE) signaling pathway measured by Nrf2-dependant transcriptional activity (AID 720636; active = well fitted curve in the direction sought with a large enough effect in the repeat runs; an effect the other way counts as inactive or inconclusive; note: potency is the fitted concentration of half-maximal effect;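 for activation: HepG2 cells with an ARE-driven luciferase reporter; % of control where 0% means no effect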)
Summary of the method: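 HepG2 ARE-luc reporter line, 1% dialyzed FBS; 6 hr attachment at 37 C, compound pinned in, 16 hr at 37 C/5% CO2; ONE-Glo, 30 min RT, luminescence read.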

[7] = qHTS assay for small molecule agonists of the antioxidant response element (ARE) signaling pathway measured by Nrf2-dependant transcriptional activity - cell viability counter screen (AID 720653; active = well fitted curve in the direction sought with a large enough effect in the repeat runs; an effect the other way counts as inactive or inconclusive; note: potency is the fitted concentration of half-maximal effect; for max response: % is set by controls: 0 for no effect and ±100 for the full control effect); settings: ARE-bla HepG2 viability, CellTiter-Glo ATP luminescence, 16 h; max response: stronger effect = lower value
Summary of the method: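 Cytotoxicity counter screen: intracellular ATP quantified by CellTiter-Glo luminescence in the same ARE-bla HepG2 plates, after 16 h compound exposure and a 2 h beta-lactamase substrate step.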

[8] = qHTS assay for cell viability of HEK293 cells (AID 743288); settings: ATP luminescence (CellTiter-Glo), 18 h; max response: stronger effect = lower value; note: nearly all actives have a fitted effect of over 50% in size; note: potency is the fitted concentration of half-maximal effect; for max response: % is set by controls: 0 for no effect and ±100 for the full control effect
Summary of the method: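 Environmental chemicals tested in qHTS format against parental HEK293 cells; 18 h treatment, 37 C; read-out ATP luminescence (CellTiter-Glo), 30 min RT development.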

[9] = qHTS assay for small molecule activators of the human pregnane X receptor (PXR) signaling pathway (AID 720659; call rule not given here; note: 0% is about no effect)
[10] = qHTS assay for cell viability of the p53RE-bla HCT-116 cell line (AID 743292); note: nearly all actives have a fitted effect of over 55% in size; note: potency is the fitted concentration of half-maximal effect
Summary of the method: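 Luminescent ATP quantitation (CellTiter-Glo) served as the viability read-out; reagent was added after 16 h compound exposure at 37 C and read after 30 min at room temperature. Cells: p53RE-bla HCT-116, 4,000 per well.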

[11] = qHTS assay for small molecule antagonists of peroxisome proliferator-activated receptor delta signaling (AID 588535); settings: HEK293T PPARd-UAS-bla, beta-lactamase FRET ratio, 18 h; 460 nm channel;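 note: cells co-treated with a PPAR-delta agonist as stimulator during compound exposure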
Summary of the method: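 Cell-based beta-lactamase assay in antagonist mode: 4000 HEK293T PPAR-delta-UAS-bla cells per well, 5 hr preincubation then 18 hr compound incubation at 37 C. IC50 obtained by Hill equation fitting.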

[12] = molecular target: Vitamin D3 receptor (Homo sapiens) (UniProt P11473); assay: qHTS assay for small molecule antagonists of vitamin D receptor signaling (AID 588541; calls by dose curve;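 note: receptor activated by calcitriol during compound treatment; series mostly up to about 77 µM; % is set by controls: 0 for no effect and ±100 for the full control effect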)
Summary of the method: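 Antagonist-mode beta-lactamase reporter assay: HEK293T VDR-UAS-bla cells were exposed to titrated compound alongside 1-alpha,25-dihydroxyvitamin D3 at 3 nM final for 16 h. Values were normalized to the 50 nM agonist control and DMSO basal, with IC50 and efficacy from Hill equation fits.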

[13] = qHTS assay for small molecule agonists of retinoid X receptor alpha signaling (AID 588544; calls by dose curve;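 for activation: 0% = DMSO basal wells and 100% = reference agonist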); settings: HEK293T RXRa-UAS-bla, beta-lactamase reporter, 18 h; 530 nm emission
[14] = molecular target: Retinoic acid receptor RXR-alpha (Homo sapiens) (UniProt P19793); assay: as above
Sequence of Retinoic acid receptor RXR-alpha (Homo sapiens) (P19793 whole entry, looked up): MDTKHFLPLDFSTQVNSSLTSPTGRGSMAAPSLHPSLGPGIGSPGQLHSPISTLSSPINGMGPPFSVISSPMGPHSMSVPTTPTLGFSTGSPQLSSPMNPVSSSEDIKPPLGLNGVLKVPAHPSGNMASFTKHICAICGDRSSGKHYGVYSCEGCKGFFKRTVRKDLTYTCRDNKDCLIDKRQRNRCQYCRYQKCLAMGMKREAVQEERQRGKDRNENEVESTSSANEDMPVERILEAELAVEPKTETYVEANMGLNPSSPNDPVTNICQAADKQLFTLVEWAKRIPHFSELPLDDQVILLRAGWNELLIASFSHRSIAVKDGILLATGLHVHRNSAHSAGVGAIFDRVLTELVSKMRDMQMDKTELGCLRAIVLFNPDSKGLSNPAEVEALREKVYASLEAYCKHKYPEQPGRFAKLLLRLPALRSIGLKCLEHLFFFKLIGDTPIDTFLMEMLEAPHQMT

[15] = molecular target: Thyroid hormone receptor beta (Homo sapiens) (UniProt P10828); assay: qHTS assay for small molecule agonists of thyroid hormone receptor beta signaling (AID 588545; calls by dose curve;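 note: 0% = DMSO only and 100% = 10 nM T3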)
Sequence of Thyroid hormone receptor beta (Homo sapiens) (P10828 whole entry, looked up): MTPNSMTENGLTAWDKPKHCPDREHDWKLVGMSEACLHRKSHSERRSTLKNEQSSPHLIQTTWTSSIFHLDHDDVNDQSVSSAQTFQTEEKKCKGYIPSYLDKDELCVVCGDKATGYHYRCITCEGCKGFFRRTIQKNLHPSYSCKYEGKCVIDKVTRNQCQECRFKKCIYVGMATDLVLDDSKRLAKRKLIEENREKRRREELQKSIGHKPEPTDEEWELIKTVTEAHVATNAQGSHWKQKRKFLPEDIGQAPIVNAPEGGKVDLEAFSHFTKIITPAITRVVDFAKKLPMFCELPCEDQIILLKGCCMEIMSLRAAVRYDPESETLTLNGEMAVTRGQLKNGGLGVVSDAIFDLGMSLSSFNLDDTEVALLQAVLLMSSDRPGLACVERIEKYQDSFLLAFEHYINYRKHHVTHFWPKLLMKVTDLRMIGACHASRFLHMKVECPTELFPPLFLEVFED
Summary of the method: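 TR-UAS-bla GripTite HEK 293 cells (2500/well, medium with 2% charcoal/dextran FBS) were treated in agonist mode for 18 h at 37 C, titrated. Beta-lactamase was read by CCF4 ratio after 2 h; normalized to 10 nM T3 (100%) and DMSO, Hill-fitted for EC50 and efficacy.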

[16] = qHTS assay for small molecule antagonists of retinoid X receptor alpha signaling (AID 588546; active = well fitted inhibition curve with a large enough effect in the signal ratio, with a control signal flat, not every such curve was filed as active; the % refers to the signal ratio;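 note: cells stimulated with 9-cis-retinoic acid as agonist; % is set by controls: 0 for no effect and ±100 for the full control effect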); settings: HEK293T RXRa-UAS-bla, beta-lactamase ratio, antagonist mode; measured here: W530 green channel, cytotoxicity proxy
Summary of the method: (§1)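 Beta-lactamase reporter inhibition, read as CCF4 fluorescence ratio (ex 405, em 460/530 nm) after 2 h at RT. HEK293T UAS-bla cells, 2500/well, were stimulated with 9-cis-RA at 500 or 100 nM final alongside test compound for 18 h at 37 C.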

[17] = molecular target: Retinoic acid receptor RXR-alpha (Homo sapiens) (UniProt P19793); assay: as above; settings: HEK293T RXRa-UAS-bla, beta-lactamase ratio, antagonist mode
Summary of the method: as §1

[18] = molecular target: Nuclear receptor subfamily 1 group I member 2 (Rattus norvegicus) (UniProt Q9R1A7); assay: qHTS assay for small molecule activators of the rat pregnane X receptor (rPXR) signaling pathway (AID 651751; call rule not given here; note: 0% is about no effect); settings: rPXR reporter cells, luciferase (One-Glo), 24 h
Sequence of Nuclear receptor subfamily 1 group I member 2 (Rattus norvegicus) (Q9R1A7 whole entry, looked up): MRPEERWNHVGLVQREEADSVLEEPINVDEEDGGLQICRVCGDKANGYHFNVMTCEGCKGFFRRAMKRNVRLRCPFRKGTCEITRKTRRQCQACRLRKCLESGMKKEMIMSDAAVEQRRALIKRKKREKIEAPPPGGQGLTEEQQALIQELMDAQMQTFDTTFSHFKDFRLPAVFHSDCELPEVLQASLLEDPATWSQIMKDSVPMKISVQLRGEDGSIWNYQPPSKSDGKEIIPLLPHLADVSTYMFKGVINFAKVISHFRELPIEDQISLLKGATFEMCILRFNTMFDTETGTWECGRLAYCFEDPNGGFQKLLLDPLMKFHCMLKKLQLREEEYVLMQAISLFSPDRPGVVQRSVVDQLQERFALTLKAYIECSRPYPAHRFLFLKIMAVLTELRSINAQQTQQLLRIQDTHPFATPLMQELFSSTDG

[19] = molecular target: Peroxisome proliferator-activated receptor gamma (Homo sapiens) (UniProt P37231); assay: qHTS assay for small molecule agonists of peroxisome proliferator-activated receptor gamma signaling (AID 588536; active = well fitted curve in the direction sought with a large enough effect in the signal ratio, with a control signal flat, not every such curve was filed as active; the % refers to the signal ratio;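 note: 0% = DMSO basal wells and 100% = rosiglitazone at 2 µM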)
Sequence of Peroxisome proliferator-activated receptor gamma (Homo sapiens) (P37231 whole entry, looked up): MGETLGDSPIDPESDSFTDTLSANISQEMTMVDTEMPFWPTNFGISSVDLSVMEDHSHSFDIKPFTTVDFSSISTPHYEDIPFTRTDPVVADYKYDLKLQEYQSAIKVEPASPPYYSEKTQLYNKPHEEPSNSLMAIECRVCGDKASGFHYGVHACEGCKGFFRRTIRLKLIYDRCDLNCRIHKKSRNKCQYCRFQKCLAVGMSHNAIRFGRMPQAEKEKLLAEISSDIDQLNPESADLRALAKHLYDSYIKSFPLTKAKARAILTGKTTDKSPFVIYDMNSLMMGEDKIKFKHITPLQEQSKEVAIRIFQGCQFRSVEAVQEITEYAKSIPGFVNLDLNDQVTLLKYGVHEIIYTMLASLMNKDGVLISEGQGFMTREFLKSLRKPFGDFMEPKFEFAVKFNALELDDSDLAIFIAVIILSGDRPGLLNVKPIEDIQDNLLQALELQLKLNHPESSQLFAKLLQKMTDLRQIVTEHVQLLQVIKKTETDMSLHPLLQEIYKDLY
Summary of the method: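 HEK293 UAS-bla reporter line, 1% charcoal/dextran FBS; titration, 16 h, 37 C; CCF4 loading 2 h RT; fluorescence 460/530 nm. Normalized to rosiglitazone 2 uM = 100%, DMSO = 0%.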

[20] = molecular target: Peroxisome proliferator-activated receptor gamma (Homo sapiens) (UniProt P37231); assay: qHTS assay for small molecule antagonists of peroxisome proliferator-activated receptor gamma signaling (AID 588537; active = well fitted inhibition curve with a large enough effect in the signal ratio, with a control signal flat, not every such curve was filed as active; the % refers to the signal ratio;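 note: reporter cells co-stimulated with 50 nM rosiglitazone agonist during compound treatment; % of control where 0% means no effect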)
Summary of the method: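 Inhibitors of agonist-stimulated UAS-bla reporter activity were sought in HEK293 cells; rosiglitazone (50 nM) defined full signal and DMSO baseline. Curves fitted to Hill model gave IC50 and efficacy.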

C=CC(=O)OCCOCC(CC)(COCCOC(=O)C=C)COCCOC(=O)C=C
inactive: activation [1] -19.8% | outcome [2] | activation [3] 14.9% | activation [4] 5.29% | max response [5] -0.796% | max response [7] -10.9% | outcome [9]
active: Potency [6] 21.7 µM | Potency [8] 39.8 µM

Cc1cc(Cc2cc(C)cc(C(C)(C)C)c2O)c(O)c(C(C)(C)C)c1
inactive: activation [1] 20.3% | activation [4] -12.4% | Potency [6]
active: Potency [7] 39.8 µM | Potency [8] 50.1 µM | Potency [10] 44.7 µM

CCNc1nc(N)nc(Cl)n1
-17.5% and -16.5%: max response [16]
-5.45% and -6.57%: max response [13]
34.2%: max response [11]
inactive: Potency [12] | outcome [2] | Potency [14] | Potency [15] | max response [17] 7.29% and -4.52% | activation [3] -2.48% and -1.49% | max response [5] -2.09% and -1.78% | Potency [6] | max response [7] -7.89% and -3.73% | max response [8] -4.19% and 3.18% | Potency [10] | max response [18] -3.95% and -0.52%

CC1(C)C(=O)N(Br)C(=O)N1Cl
inactive: outcome [19] | Potency [20] | Potency [12] | outcome [2] | Potency [14] | Potency [15] | max response [17] -6.62% | activation [3] 2.83% | activation [4] 1.28% | max response [5] -1.51% | Potency [6] | max response [7] -11.1% | max response [8] -4.13% | Potency [10] | max response [18] 1.46%
-9.45%: max response [16]
-10%: max response [13]
